Our source for the cell count values is the supplement of paper PMC4709259.

Structures can show the parent of a compound that is named as a salt. ± gives the standard deviation.

The subject of the assay is Jurkat. In words: cell count relative to DMSO control (fraction of control); higher = more cells (less growth inhibition). The following applies: 48 h.
Consider `CCOC(=O)N1CCC(=C2c3ccc(Cl)cc3CCc3cccnc32)CC1` [Loratadine] (concentration: 25 µM), for which the cell count came out at 0.367 ± 0.031.

Regarding `Nc1nc(=O)[nH]cc1F` [Flucytosine] (concentration: 25 µM), the cell count turned out to be 0.919 ± 0.025.

Consider `CC(C)CN(C[C@@H](O)[C@H](Cc1ccccc1)NC(=O)O[C@H]1CO[C@H]2OCC[C@H]21)S(=O)(=O)c1ccc(N)cc1` [Darunavir] (concentration: 25 µM), for which the cell count was found to be 0.62 ± 0.062.

`CC(=O)CCCCn1c(=O)c2c(ncn2C)n(C)c1=O` [Pentoxifylline] (concentration: 25 µM) showed a cell count of 1.09 ± 0.12.

The molecule `CCNC(=O)CCC/C=C\C[C@@H]1[C@@H](/C=C/[C@@H](O)CCc2ccccc2)[C@H](O)C[C@@H]1O` [Bimatoprost] (concentration: 25 µM) displayed a cell count of 0.307 ± 0.091.

With `Cc1cccc(Nc2ccccc2C(=O)O)c1C` [Mefenamic Acid] (concentration: 25 µM), the cell count was found to be 0.655 ± 0.14.

In the case of `C[C@]12CCC(=O)C=C1[C@@H]1C[C@@H]1[C@H]1[C@@H]3[C@@H]4C[C@@H]4[C@@]4(CCC(=O)O4)[C@@]3(C)CC[C@@H]12` [Drospirenone] (concentration: 25 µM), the cell count is 0.692 ± 0.11.

`COc1cccc2c1C(=O)c1c(O)c3c(c(O)c1C2=O)C[C@@](O)(C(=O)CO)C[C@@H]3O[C@H]1C[C@H](N)[C@H](O)[C@H](C)O1` [Doxorubicin·HCl] (concentration: 250 nM) registered a cell count of 0.234 ± 0.035.

On to `CN1C2CCCC1CC(NC(=O)c1nn(C)c3ccccc13)C2` (configuration not stated) [Granisetron·HCl] (concentration: 25 µM), for which the cell count was 0.899 ± 0.037.

The molecule `Cc1cn[nH]c1` [Fomepizole] (concentration: 25 µM) yielded a cell count of 0.868 ± 0.17.

`NCCCC[C@H](N[C@@H](CCc1ccccc1)C(=O)O)C(=O)N1CCC[C@H]1C(=O)O` [Lisinopril·2H2O] (concentration: 25 µM) gave a cell count of 0.884 ± 0.075.

`CCc1cccc2c3c([nH]c12)C(CC)(CC(=O)O)OCC3` (configuration not stated) [Etodolac] (concentration: 25 µM) came in with a cell count of 0.947 ± 0.018.

Regarding `CCOC(=O)[C@H](CCc1ccccc1)N[C@@H](C)C(=O)N1CCC[C@H]1C(=O)O` [Enalapril] (concentration: 25 µM), the cell count was 0.733 ± 0.042.

`O=S(=O)(O)CCS` [Mesna] (concentration: 25 µM) displayed a cell count of 0.769 ± 0.16.

`COc1cc2nc(N(C)CCCNC(=O)C3CCCO3)nc(N)c2cc1OC` (configuration not stated) [Alfuzosin] (concentration: 25 µM) showed a cell count of 0.41 ± 0.14.

As for `CN1CCC(=C2c3ccccc3C=Cc3ccccc32)CC1` [Cyproheptadine·HCl Sesquihydrate] (concentration: 25 µM), the cell count turned out to be 0.762 ± 0.049.

The molecule `CC1COc2c(N3CCN(C)CC3)c(F)cc3c(=O)c(C(=O)O)cn1c23` (configuration not stated) [Ofloxacin] (concentration: 25 µM) came in with a cell count of 0.989 ± 0.073.

The molecule `O=C1Cc2cc(CCN3CCN(c4nsc5ccccc45)CC3)c(Cl)cc2N1` [Ziprasidone] (concentration: 25 µM) displayed a cell count of 0.838 ± 0.098.

In the case of `CO/N=C(\C(=O)N[C@@H]1C(=O)N2C(C(=O)O)=C(CSc3nc(=O)c(=O)[nH]n3C)CS[C@H]12)c1csc(N)n1` [Ceftriaxone·Na] (concentration: 25 µM), the cell count amounted to 1.06 ± 0.073.

As to `OC[C@@H](O)[C@@H](O)[C@H](O)[C@H](O)CO` [Mannitol] (concentration: 25 µM), the cell count is 0.977 ± 0.097.

`Nc1nc(N)c2nc(-c3ccccc3)c(N)nc2n1` [Triamterene] (concentration: 25 µM) yielded a cell count of 0.398 ± 0.082.

Turning to `Nc1ncn([C@@H]2O[C@H](CO)[C@@H](O)[C@H]2O)c(=O)n1` [Azacitidine] (concentration: 25 µM), the cell count amounted to 0.668 ± 0.11.

In the case of `CCCc1nc2c(C)cc(-c3nc4ccccc4n3C)cc2n1Cc1ccc(-c2ccccc2C(=O)O)cc1` [Telmisartan] (concentration: 25 µM), the cell count amounted to 0.725 ± 0.051.

Molecule `CN(C)CC(c1ccc(O)cc1)C1(O)CCCCC1` (configuration not stated) [Desvenlafaxine Succinate Hydrate] (concentration: 25 µM) yielded a cell count of 0.64 ± 0.09.

Turning to `O=C(O)CCCc1ccccc1` [Sodium Phenylbutyrate] (concentration: 25 µM), the cell count came out at 1.05 ± 0.12.

Regarding `Cc1nccn1CC1CCc2c(c3ccccc3n2C)C1=O` (configuration not stated) [Ondansetron] (concentration: 25 µM), the cell count was 0.816 ± 0.074.

As for `COc1nc(N)nc2c1ncn2[C@@H]1O[C@H](CO)[C@@H](O)[C@@H]1O` [Nelarabine] (concentration: 25 µM), the cell count amounted to 0.201 ± 0.029.
